# Experimental data from PubChem BioAssay (EPA / NIEHS).
# Active and inactive are the calls of the source. The calls were made as follows: active = hit-call score of the fitted dose curve at least 0.9, where 1 is the maximum; inactive = score below 0.9.
# Tests used:
# [1] = BSK_hDFCGF_SRB: Viability Assessment in the BioMAP Diversity Plus: hDFCGF Assay (AID 2283061); settings: primary human foreskin fibroblasts;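 also: cells exposed to compound for 24 h before the read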
# How it was run: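 Human foreskin fibroblasts in 96-well plates were treated 24 h. Total protein was measured by 0.1% SRB staining after 10% TCA fixation, read at 560 nm. Data were fitted bidirectionally against DMSO.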
# [2] = read-out: Monokine induced gamma interferon (MIG), CXCL9 (gene 4283); assay: BSK_hDFCGF_MIG: BioMAP Diversity Plus: hDFCGF Assay for Monokine induced gamma interferon (MIG) Biomarker Activity (AID 2283063); settings: primary human foreskin fibroblasts; actives raise or lower the signal
# How it was run: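 MIG/CXCL9 measured by ELISA 24 h after dosing primary human skin fibroblasts. Activity fitted in both directions against DMSO controls. Cytotoxicity was checked in parallel cultures by SRB staining read at 560 nm.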
# [3] = read-out: Matrix Metallopeptidase 1 (MMP1), MMP1 (gene 4312); assay: BSK_hDFCGF_MMP1: BioMAP Diversity Plus: hDFCGF Assay for Matrix Metallopeptidase 1 (MMP1) Biomarker Activity (AID 2283064); settings: primary human foreskin fibroblasts; actives raise or lower the signal
# How it was run: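 ELISA read-out of MMP1 from human foreskin fibroblasts (primary skin cells), 24 h post-dose. Gain or loss of signal was fitted bidirectionally versus DMSO negative control; cytotoxicity was checked by SRB in parallel cultures.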
# [4] = read-out: Vascular cell adhesion molecule 1 (VCAM1), VCAM1 (gene 7412); assay: BSK_hDFCGF_VCAM1: BioMAP Diversity Plus: hDFCGF Assay for Vascular cell adhesion molecule 1 (VCAM1) Biomarker Activity (AID 2283065); settings: primary human foreskin fibroblasts; actives raise or lower the signal;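 as to AC50: VCAM-1 protein level quantified by ELISA after 24 h chemical exposure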
# How it was run: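 Human foreskin fibroblast primary cells dosed with chemical, VCAM-1 measured by ELISA at 24 h. Bidirectional curve fitting relative to DMSO as negative control/baseline.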
# [5] = read-out: Plasminogen activator inhibitor-1 (PAI1), SERPINE1 (gene 5054); assay: BSK_hDFCGF_PAI1: BioMAP Diversity Plus: hDFCGF Assay for Plasminogen activator inhibitor-1 (PAI1) Biomarker Activity (AID 2283066); settings: primary human foreskin fibroblasts; actives raise or lower the signal
# How it was run: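 Human skin fibroblast cultures receive chemical for 24 h before PAI-1 is measured by ELISA; signal changes are fitted bidirectionally against DMSO-treated wells.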
# [6] = read-out: Intercellular Adhesion Molecule 1 (ICAM1), ICAM1 (gene 3383); assay: BSK_KF3CT_ICAM1: BioMAP Diversity Plus: KF3CT Assay for Intercellular Adhesion Molecule 1 (ICAM1) Biomarker Activity (AID 2283067); settings: primary human keratinocytes with fibroblasts; actives raise or lower the signal
# How it was run: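 Human keratinocyte–foreskin fibroblast co-culture was treated for 24 h. Cell-surface ICAM-1 was quantified by ELISA, fitted bidirectionally relative to DMSO. Cytotoxicity was checked in parallel cultures by SRB total-protein staining.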
# [7] = read-out: Interferon-gamma inducible Protein 10 (IP10), CXCL10 (gene 3627); assay: BSK_KF3CT_IP10: BioMAP Diversity Plus: KF3CT Assay for Interferon-gamma inducible Protein 10 (IP10) Biomarker Activity (AID 2283068); settings: primary human keratinocytes with fibroblasts; actives raise or lower the signal
# How it was run: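 Signal is secreted/surface IP-10 by ELISA in a human primary skin co-culture of keratinocytes and foreskin fibroblasts, taken 24 h post-dosing; DMSO served as negative control.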
# [8] = BSK_KF3CT_SRB: Viability Assessment in the BioMAP Diversity Plus: KF3CT Assay (AID 2283069); settings: primary human keratinocytes with fibroblasts;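 also: total protein by sulforhodamine B staining as a cytotoxicity measure; read 24 h after compound addition; fitted for both signal gain and loss against DMSO baseline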
# How it was run: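 SRB read-out at 560 nm (0.1% stain, TCA-fixed cells) gauges overt cytotoxicity in a human skin keratinocyte–fibroblast co-culture 24 h post-dosing. Signal change was fitted bidirectionally relative to DMSO control.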
# [9] = read-out: Interleukin-1 alpha (IL1a), IL1A (gene 3552); assay: BSK_KF3CT_IL1a: BioMAP Diversity Plus: KF3CT Assay for Interleukin-1 alpha (IL1a) Biomarker Activity (AID 2283070); settings: primary human keratinocytes with fibroblasts; actives raise or lower the signal
# How it was run: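 Primary skin co-culture (keratinocytes, foreskin fibroblasts), 24 h exposure; ELISA for IL-1a; bidirectional curve fit vs DMSO.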
smiles,measurement,setting,value
CC(C)N(Cc1ccccc1)C(=O)C(C)(C)C,outcome,[1],inactive
same,outcome,[2],inactive
same,outcome,[3],inactive
same,outcome,[4],inactive
same,outcome,[5],inactive
same,outcome,[6],inactive
same,outcome,[7],inactive
same,outcome,[8],inactive
same,outcome,[9],inactive
O=[N+]([O-])C(Br)(CO)CO,AC50,[1],30.5 µM (active)
same,AC50,[3],32.3 µM (active)
same,AC50,[4],26.7 µM (active)
same,AC50,[5],26.8 µM (active)
same,AC50,[6],35.8 µM (active)
same,AC50,[7],34.9 µM (active)
same,AC50,[8],33.2 µM (active)
same,AC50,[9],32.5 µM (active)
c1ccc2c(c1)oc1ccccc12,outcome,[1],inactive
same,outcome,[3],inactive
same,outcome,[4],inactive
same,outcome,[5],inactive
same,outcome,[6],inactive
same,outcome,[7],inactive
same,outcome,[8],inactive
same,outcome,[9],inactive
ClCCOCCCl,outcome,[1],inactive
same,outcome,[2],inactive
same,outcome,[3],inactive
same,outcome,[4],inactive
same,outcome,[5],inactive
same,outcome,[6],inactive
same,outcome,[7],inactive
same,outcome,[8],inactive
same,outcome,[9],inactive
CCCCCCCCOC(=O)c1ccc(C(=O)OCCCCCCCC)c(C(=O)OCCCCCCCC)c1,outcome,[1],inactive
same,outcome,[2],inactive
same,outcome,[3],inactive
same,outcome,[4],inactive
same,outcome,[5],inactive
same,outcome,[6],inactive
same,outcome,[7],inactive
same,outcome,[8],inactive
same,outcome,[9],inactive
OCCCl,outcome,[1],inactive
same,outcome,[3],inactive
same,outcome,[4],inactive
same,outcome,[5],inactive
same,outcome,[6],inactive
same,outcome,[7],inactive
same,outcome,[8],inactive
same,outcome,[9],inactive
O=C(Nc1ccccc1)c1ccccc1I,outcome,[1],inactive
same,outcome,[3],inactive
same,outcome,[4],inactive
same,outcome,[5],inactive
same,outcome,[6],inactive
same,outcome,[7],inactive
same,outcome,[8],inactive
same,outcome,[9],inactive
CN(C)c1ccccc1,outcome,[1],inactive
same,outcome,[3],inactive
same,outcome,[4],inactive
same,outcome,[5],inactive
same,outcome,[6],inactive
same,outcome,[7],inactive
same,outcome,[8],inactive
same,outcome,[9],inactive
CCCSC(=O)N(CCC)CCC,outcome,[1],inactive
same,outcome,[3],inactive
same,outcome,[4],inactive
same,outcome,[5],inactive
same,outcome,[6],inactive
same,outcome,[7],inactive
same,outcome,[8],inactive
same,outcome,[9],inactive
c1ccc(C2CO2)cc1 (centres undefined),outcome,[1],inactive
same,outcome,[3],inactive
same,outcome,[4],inactive
same,outcome,[5],inactive
same,outcome,[6],inactive
same,outcome,[7],inactive
same,outcome,[8],inactive
same,outcome,[9],inactive
Nc1ccc(Cc2ccc(N)cc2)cc1,outcome,[1],inactive
same,outcome,[3],inactive
same,outcome,[4],inactive
same,outcome,[5],inactive
same,outcome,[6],inactive
same,outcome,[7],inactive
same,outcome,[8],inactive
same,outcome,[9],inactive
O=C1CCCO1,outcome,[1],inactive
same,outcome,[2],inactive
same,outcome,[3],inactive
same,outcome,[4],inactive
same,outcome,[5],inactive
same,outcome,[6],inactive
same,outcome,[7],inactive
same,outcome,[8],inactive
same,outcome,[9],inactive
Nc1ccc(Oc2ccc(N)cc2)cc1,outcome,[1],inactive
same,outcome,[3],inactive
same,outcome,[4],inactive
same,outcome,[5],inactive
same,outcome,[6],inactive
same,outcome,[7],inactive
same,outcome,[8],inactive
same,outcome,[9],inactive
CS(=O)(=O)NC(=O)c1cc(Oc2ccc(C(F)(F)F)cc2Cl)ccc1[N+](=O)[O-],outcome,[1],inactive
same,outcome,[3],inactive
same,outcome,[4],inactive
same,outcome,[5],inactive
same,outcome,[6],inactive
same,outcome,[7],inactive
same,outcome,[8],inactive
same,outcome,[9],inactive
C[C@]12C=CC3=C4CCC(=O)C=C4CC[C@H]3[C@@H]1CC[C@@H]2O,outcome,[1],inactive
same,outcome,[3],inactive
same,AC50,[4],27.7 µM (active)
same,AC50,[5],0.164 µM (active)
same,outcome,[6],inactive
same,outcome,[7],inactive
same,outcome,[8],inactive
same,outcome,[9],inactive
CC(C)(C)C(O)(CCc1ccc(Cl)cc1)Cn1cncn1 (centres undefined),outcome,[1],inactive
same,outcome,[3],inactive
same,outcome,[4],inactive
same,outcome,[5],inactive
same,outcome,[6],inactive
same,outcome,[7],inactive
same,outcome,[8],inactive
same,outcome,[9],inactive
N#CC(Br)(Br)C(N)=O,outcome,[1],inactive
same,outcome,[3],inactive
same,outcome,[4],inactive
same,outcome,[5],inactive
same,outcome,[6],inactive
same,outcome,[7],inactive
same,outcome,[8],inactive
same,outcome,[9],inactive
Clc1ccc(C(c2ccc(Cl)cc2)C(Cl)(Cl)Cl)cc1,AC50,[1],10.6 µM (active)
same,AC50,[3],14.8 µM (active)
same,AC50,[4],9.94 µM (active)
same,AC50,[5],8.38 µM (active)
same,AC50,[6],27.7 µM (active)
same,AC50,[7],16.3 µM (active)
same,AC50,[8],18.7 µM (active)
same,AC50,[9],25.1 µM (active)
CNC(=O)Oc1cccc2c1OC(C)(C)C2,outcome,[1],inactive
same,outcome,[2],inactive
same,outcome,[3],inactive
same,outcome,[4],inactive
same,outcome,[5],inactive
same,outcome,[6],inactive
same,outcome,[7],inactive
same,outcome,[8],inactive
same,outcome,[9],inactive
OCCCBr,outcome,[1],inactive
same,outcome,[3],inactive
same,outcome,[4],inactive
same,outcome,[5],inactive
same,outcome,[6],inactive
same,outcome,[7],inactive
same,outcome,[8],inactive
same,outcome,[9],inactive
O=P(OCCCl)(OCCCl)OCCCl,outcome,[1],inactive
same,outcome,[3],inactive
same,outcome,[4],inactive
same,outcome,[5],inactive
same,outcome,[6],inactive
same,outcome,[7],inactive
same,outcome,[8],inactive
same,outcome,[9],inactive
CCC[CH2][Sn]([Cl])([CH2]CCC)[CH2]CCC,AC50,[1],0.148 µM (active)
same,AC50,[3],0.271 µM (active)
same,AC50,[4],0.148 µM (active)
same,AC50,[5],0.296 µM (active)
same,AC50,[6],0.148 µM (active)
same,AC50,[7],0.342 µM (active)
same,AC50,[8],0.422 µM (active)
same,AC50,[9],0.294 µM (active)
O=C(Oc1ccc(Br)cc1)N1CCN2CCC1CC2,outcome,[1],inactive
same,outcome,[3],inactive
same,outcome,[4],inactive
same,outcome,[5],inactive
same,outcome,[6],inactive
same,outcome,[7],inactive
same,outcome,[8],inactive
same,outcome,[9],inactive
